Data: PubChem BioAssay (EPA / NIEHS)
Values joined by “and” are separate entries in the source; they are usually repeats but may differ in a detail not shown here. Equal entries are not always repeated. Records with an inconclusive call do not appear. The source holds several records for some structures; these can differ, active in one and inactive in another. Active and inactive are the calls of the source. How the source made its calls, unless noted: active means hit-call score of the fitted dose curve at least 0.9, where 1 is the maximum; inactive means score below 0.9.

Experiments:
[1] = CCTE_Shafer_MEA_acute_burst_number: CCTE's Neural Acute Assay for Single-Electrode Bursts, Shafer Lab (AID 2284013)
Outline: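 Burst totals were derived with adaptive spike detection (8x rms threshold) on filtered signals from rat cortical cultures; change relative to pre-treatment baseline after 40-min compound exposure (0.03-40 uM) was fitted in the negative direction against DMSO.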

[2] = CCTE_Shafer_MEA_acute_burst_duration_mean: CCTE's Neural Acute Assay for Mean Burst Duration, Shafer Lab (AID 2284014);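 further: hits are decreases in mean burst duration relative to DMSO controls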
Outline: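 Acute exposure of mature rat cortical networks (DIV 13 or 15) grown on microelectrode arrays to 0.03-40 uM compound. Mean burst duration compared with the 40-min pre-dose baseline over a 40-min post-dose recording at 37 C.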

[3] = CCTE_Shafer_MEA_acute_per_burst_spike_number_mean: CCTE's Neural Acute Assay for Average Number of Spikes Per Burst, Shafer Lab (AID 2284015);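 further: hits are decreases in mean spikes per burst versus baseline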
Outline: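 Read-out: percent change in mean spikes per burst, each well's post-exposure 40-min recording versus its own 40-min baseline. Rat cortical cultures, DIV 13 or 15, compounds 0.03-40 uM; DMSO is negative control, loss-of-signal fitting.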

[4] = CCTE_Shafer_MEA_acute_interburst_interval_mean: CCTE's Neural Acute Assay for Mean Interburst Interval, Shafer Lab (AID 2284016);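 further: percent change of mean interburst interval versus each well's own pre-dose baseline; curves fitted for decrease in interburst interval relative to DMSO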
Outline: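 Rat cortical cultures, DIV 13/15; 20 min equilibration, 40 min baseline, compound 0.03-40 uM, 40 min re-recording, 37 C. Spikes detected at 8x rms noise (300-5000 Hz band-pass). Endpoint: % change in interburst interval, fitted in loss direction vs DMSO.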

[5] = CCTE_Shafer_MEA_acute_burst_percentage_mean: CCTE's Neural Acute Assay for Percentage of Spikes in a Burst, Shafer Lab (AID 2284017);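 on AC50: curve fitted for loss of signal so potency reflects decreased burst percentage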
Outline: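 Rat cortical cultures, DIV 13/15, 37 C. Spikes detected at 8x rms noise (300-5000 Hz band-pass). Burst spikes/total spikes averaged across electrodes per well; % change post- vs pre-treatment (40 min each), loss-of-signal fit vs DMSO.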

[6] = CCTE_Shafer_MEA_acute_burst_percentage_std: CCTE's Neural Acute Assay for Standard Deviation of Burst Percentage, Shafer Lab (AID 2284018);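 further: fitted in the negative direction so actives lower burst percentage SD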
Outline: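 Primary rat cortical neurons on 16-electrode MEA wells were recorded 40 min at baseline (DIV 13 or 15), then 40 min after compound (0.03-40 uM), at 37 C. Well value is SD across electrodes of spikes-in-bursts/total spikes; endpoint is percent change, DMSO-referenced.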

[7] = CCTE_Shafer_MEA_acute_per_network_burst_spike_number_mean: CCTE's Neural Acute Assay for Average Number of Spikes in a Network Burst, Shafer Lab (AID 2284019);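 on AC50: curve fitted for loss of signal so actives reduce spikes per network burst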
Outline: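 Acute exposure of rat primary cortical networks (DIV 13/15) on MEAs; adaptive spike detection at 8x rms noise, 37 C. Percent change in spikes per network burst after 40 min with compound (0.03-40 uM), negative direction vs DMSO.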

[8] = CCTE_Shafer_MEA_acute_per_network_burst_spike_number_std: CCTE's Neural Acute Assay for Standard Deviation of Number of Spikes in a Network Burst, Shafer Lab (AID 2284020);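 further: fitted for decrease in spike-number SD versus DMSO so actives lower it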
Outline: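 Acute MEA exposure, rat cortical neurons, 0.03-40 uM. Per-well % change versus own baseline; DMSO as negative control.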

[9] = CCTE_Shafer_MEA_acute_per_network_burst_electrodes_number_mean: CCTE's Neural Acute Assay for Mean Number of Electrodes in a Network Burst, Shafer Lab (AID 2284021);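 further: curves fitted for decreases only so hits reduce electrodes per burst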
Outline: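 Rat primary cortical neurons on 48-well MEAs, DIV 13 or 15, were treated at 0.03-40 uM. Spikes were detected at 8x rms noise and recorded at 37 C. The mean electrodes per network burst in a 40 min exposure recording was expressed as percent change from a 40 min baseline.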

[10] = CCTE_Shafer_MEA_acute_network_burst_percentage: CCTE's Neural Acute Assay for Percentage of Network Bursts, Shafer Lab (AID 2284022);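 further: curves fitted for loss so actives lower network burst percentage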
Outline: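 Rat primary cortical neuron networks on 48-well MEA plates, DIV 13 or 15, treated acutely with compound (0.03-40 uM, at least three wells). Percent of spikes within network bursts compared between 40-min recordings before and during exposure at 37 C, expressed as percent change.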

[11] = CCTE_Shafer_MEA_acute_cross_correlation_area: CCTE's Neural Acute Assay for Area of Cross Correlation, Shafer Lab (AID 2284024);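 further: curves fitted for loss of cross-correlation area so actives lower synchrony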
Outline: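 Rat primary cortical neurons on 48-well MEA, DIV 13 or 15; compounds 0.03-40 uM. Baseline and post-exposure 40 min recordings at 37 C; percent change in area under pooled inter-electrode cross-correlation near zero lag, relative to DMSO.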

[12] = CCTE_Shafer_MEA_acute_cross_correlation_HWHM: CCTE's Neural Acute Assay for Cross Correlation at Half Width at Half Maximum, Shafer Lab (AID 2284026);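 further: percent change per well from pre-dose baseline in spike cross-correlogram half width; hits are a decrease in cross-correlogram half width relative to DMSO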
Outline: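 Rat primary cortical neurons on 48-well MEA plates; 40-min baseline and 40-min post-exposure recordings at 37 C on DIV 13 or 15, compounds 0.03-40 uM. Spikes detected at 8x rms noise; percent change in cross-correlogram HWHM per well vs baseline.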

[13] = CCTE_Shafer_MEA_acute_synchrony_index: CCTE's Neural Acute Assay for Synchrony, Shafer Lab (AID 2284027);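 further: network synchrony index of spontaneous spiking in primary rat cortical neurons on MEAs; fitted for loss of signal so actives lower synchrony relative to DMSO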
Outline: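 The synchrony index is taken as percent change per well between a 40 min baseline and a 40 min recording with compound (0.03–40 uM), at 37C. Rat cortical cultures on multiwell MEAs at DIV 13 or 15, spike threshold 8× rms noise.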

[14] = target: Estrogen receptor (Homo sapiens) (UniProt P03372); assay: CCTE_Deisenroth_AIME_96WELL_LUC_Active: CCTE's 96-well Estrogen Receptor Transactivation Assay with AIME metabolic competence (ERTA luciferase; metabolism positive), Deisenroth Lab (AID 2284023; active means hit-call score of the fitted dose curve at least 0.9, where 1 is the maximum)
Outline: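 Metabolism-positive mode: induced rat hepatic S9 in alginate microspheres conditions test solutions (0.002 - 200 uM, 10 points) for 2 hours. VM7Luc4E2 ER luciferase reporter cells then exposed 24 h; positive-direction fit against 17beta-estradiol, n=4 typical.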

[15] = target: Estrogen receptor (Homo sapiens) (UniProt P03372); assay: CCTE_Deisenroth_AIME_96WELL_LUC_Inactive: CCTE's 96-well Estrogen Receptor Transactivation Assay without AIME metabolic competence (ERTA luciferase; metabolism negative), Deisenroth Lab (AID 2284025; active means hit-call score of the fitted dose curve at least 0.9, where 1 is the maximum)
Outline: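 Metabolism-negative arm: chemicals (0.002–200 uM, 10 points) incubated 2 h with alginate-water microspheres, then medium moved onto VM7Luc4E2 cells for 24 h luciferase read-out. Positive direction vs 17beta-estradiol; n≥4 experiments.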

[16] = CCTE_Deisenroth_AIME_96WELL_CTox_Inactive: Cytotoxicity Assessment (CTOX) in CCTE's 96-well Estrogen Receptor Transactivation Assay without AIME metabolic competence (metabolism negative), Deisenroth Lab (AID 2284029; active means hit-call score of the fitted dose curve at least 0.9, where 1 is the maximum)
Outline: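 Metabolism-negative mode: alginate-water lids without rat S9, 2 h pre-incubation of 10-point series (0.002 - 200 uM). Conditioned medium on VM7Luc4E2 cells 24 h; loss of fluorescent live-cell protease signal marks cytotoxicity.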

[17] = target: Estrogen receptor (Homo sapiens) (UniProt P03372); assay: CCTE_Deisenroth_AIME_384WELL_LUC_Active: CCTE's 384-well Estrogen Receptor Transactivation Assay with AIME metabolic competence (ERTA luciferase; metabolism positive), Deisenroth Lab (AID 2284030; active means hit-call score of the fitted dose curve at least 0.9, where 1 is the maximum)
Outline: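 Chemicals (10-point, 0.002-200 uM) were first incubated 2 hours with alginate-immobilized induced male Sprague Dawley rat liver S9. The conditioned medium was then applied to VM7Luc4E2 cells for 24 hours, with ER luciferase induction read by luminescence relative to 17beta-estradiol.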

[18] = CCTE_Shafer_MEA_dev_firing_rate_mean: CCTE's Neural Network Formation Assay for Mean Firing Rate, Shafer Lab (AID 2284031);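 on AC50: curve fitted for loss of firing so AC50 reflects decreased mean firing rate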
Outline: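 Spike frequency (spikes/recording length, averaged over active electrodes) was recorded on days 5, 7, 9 and 12 and collapsed to AUC; rat cortical cultures received compound continuously over 12 days of network development.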

[19] = CCTE_Shafer_MEA_dev_per_burst_spike_percent: CCTE's Neural Network Formation Assay for Percent of Spikes in a Burst, Shafer Lab (AID 2284032);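 on AC50: fitted as a decrease in burst spike percentage below DMSO baseline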
Outline: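 Value is trapezoidal AUC over recordings on days 5, 7, 9 and 12 of the well-mean fraction of spikes falling in single-electrode bursts; rat cortical cultures exposed continuously from plating, treatment renewed DIV 5 and 9, fitted downward against DMSO.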

[20] = CCTE_Deisenroth_AIME_96WELL_CTox_Active: Cytotoxicity Assessment (CTOX) in CCTE's 96-well Estrogen Receptor Transactivation Assay with AIME metabolic competence (metabolism positive), Deisenroth Lab (AID 2284028; active means hit-call score of the fitted dose curve at least 0.9, where 1 is the maximum)
Outline: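 Cytotoxicity in VM7Luc4E2 breast cells after 24 h exposure to medium from a 2 h metabolic pre-incubation with induced rat hepatic S9 in alginate microspheres; fluorescent live-cell protease readout, 10-point series 0.002–200 uM, n=4.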

Measured: AC50

Chain of Estrogen receptor (Homo sapiens) (P03372 whole entry, looked up): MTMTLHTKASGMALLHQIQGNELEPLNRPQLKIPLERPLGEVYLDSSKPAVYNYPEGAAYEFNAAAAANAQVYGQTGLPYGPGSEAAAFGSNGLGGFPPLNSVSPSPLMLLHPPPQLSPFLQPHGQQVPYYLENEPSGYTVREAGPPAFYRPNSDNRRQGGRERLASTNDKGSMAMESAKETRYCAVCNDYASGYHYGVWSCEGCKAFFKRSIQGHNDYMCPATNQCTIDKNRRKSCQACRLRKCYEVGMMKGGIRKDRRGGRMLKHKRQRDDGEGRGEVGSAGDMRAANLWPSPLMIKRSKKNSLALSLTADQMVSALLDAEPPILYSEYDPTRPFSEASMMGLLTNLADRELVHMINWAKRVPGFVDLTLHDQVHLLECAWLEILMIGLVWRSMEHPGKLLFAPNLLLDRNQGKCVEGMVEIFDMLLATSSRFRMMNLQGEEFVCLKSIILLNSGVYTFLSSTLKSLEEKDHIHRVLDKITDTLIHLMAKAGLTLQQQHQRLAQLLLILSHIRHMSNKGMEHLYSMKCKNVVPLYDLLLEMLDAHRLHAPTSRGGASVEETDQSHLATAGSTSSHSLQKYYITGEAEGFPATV

OC(c1ccc(Cl)cc1)(c1cncnc1)c1ccccc1Cl (centres undefined)
active: [1] 0.882 µM | [2] 5 µM | [3] 5 µM | [4] 3.27 µM | [5] 2.9 µM | [7] 1.62 µM | [8] 2.84 µM | [9] 2.52 µM | [10] 6.61 µM | [11] 0.761 µM | [12] 4.34 µM | [13] 3.05 µM
inactive: [6]

Oc1ccccc1-c1ccccc1
inactive: [16]
active: [14] 68.8 µM | [15] 58.3 µM | [17] 57.9 µM

Fc1ccc(Oc2ccnc3cc(Cl)cc(Cl)c23)cc1
not listed: [14] | [15] | [16] | [17] | [18] | [19] | [20]
inactive: all other assays above

COC(=O)N(OC)c1ccccc1COc1ccn(-c2ccc(Cl)cc2)n1
active: [1] 0.0942 µM | [3] 2.16 µM | [5] 0.976 µM | [6] 0.0765 µM | [10] 0.113 µM | [11] 0.0374 µM | [12] 1.62 µM | [13] 1.73 µM | [18] 79.6 nM | [19] 184 nM and 27 nM
inactive: [2] | [4] | [7] | [8] | [9] | [17] | [18]

CCOP(=S)(OCC)SCn1c(=O)oc2cc(Cl)ccc21
inactive: [1] | [3] | [6] | [7] | [8] | [11] | [12]
active: [2] 20 µM | [4] 30.2 µM | [5] 32.3 µM | [9] 20 µM | [10] 29 µM | [13] 29.3 µM

CCCCNC(=O)OCC#CI
inactive: [1] | [2] | [3] | [6] | [7] | [11]
active: [4] 31.4 µM | [5] 20 µM | [8] 6.46 µM | [9] 20 µM | [10] 37.1 µM | [12] 31.7 µM | [13] 15.5 µM | [18] 3.81 µM and 2.25 µM | [19] 3.25 µM and 1.37 µM

N#CC(CCc1ccc(Cl)cc1)(Cn1cncn1)c1ccccc1 (centres undefined)
not listed: [14] | [15] | [16] | [17] | [18] | [19] | [20]
inactive: all other assays above

CCCCC(CC)COC(=O)c1ccccc1C(=O)OCC(CC)CCCC (centres undefined)
active: [18] 2.98 µM and 3.04 µM | [19] 15 µM and 9.27 µM
inactive: [14] | [15] | [20] | [16] | [18] | [19]

CCCC1COC(Cn2cncn2)(c2ccc(Cl)cc2Cl)O1 (centres undefined)
inactive: [1] | [2] | [4] | [6] | [11]
active: [3] 20 µM | [5] 14.6 µM | [7] 9.03 µM | [8] 12.6 µM | [9] 15.2 µM | [10] 20 µM | [12] 25.8 µM | [13] 17.5 µM

CCCCOC(=O)c1ccccc1C(=O)OCCCC
inactive: [14] | [20] | [18]
active: [15] 34.1 µM | [19] 75.3 µM
